Reference: PubChem BioAssay AID743289 (Broad Institute, 2014)
This is one part of the list.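 The calls were made as follows: active = compounds lowering fluorescence whose fitted half-maximal concentration is no more than twice their top tested dose; inconclusive = flat fit with 30 to 70% inhibition, or poor fit; inactive = the rest.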

molecular target: Caspase-1 (Homo sapiens) (UniProt P29466); test: caspase-1 enzyme inhibition, selectivity check – biochemical, Z-YVAD-R110 fluorescence, cherry-pick, set 2, selectivity assay for caspase-6 inhibitor project, dose response (AID 743289); conditions: purified caspase-1, Z-YVAD-R110 cleavage fluorescence; series mostly up to 35 µM; activity change, negative = inhibition: at the top concentration
Sequence (P29466 whole entry, looked up): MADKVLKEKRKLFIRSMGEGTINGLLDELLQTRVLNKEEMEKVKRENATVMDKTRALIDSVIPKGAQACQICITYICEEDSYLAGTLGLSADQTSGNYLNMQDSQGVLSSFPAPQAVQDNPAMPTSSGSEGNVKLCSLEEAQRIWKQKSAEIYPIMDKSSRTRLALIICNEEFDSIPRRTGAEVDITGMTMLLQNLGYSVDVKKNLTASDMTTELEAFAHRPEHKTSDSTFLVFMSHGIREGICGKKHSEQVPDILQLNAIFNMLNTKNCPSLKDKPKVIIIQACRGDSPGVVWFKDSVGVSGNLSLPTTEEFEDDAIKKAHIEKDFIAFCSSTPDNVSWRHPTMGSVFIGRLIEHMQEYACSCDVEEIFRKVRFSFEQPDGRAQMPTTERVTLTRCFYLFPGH

Activity change, negative = inhibition, inactive:
CNS(=O)(=O)c1cccc(C(=O)OCC(=O)N2c3ccccc3NC(=O)C2(C)C)c1 -1%
CCN(CC)CCCC(C)n1c2nc(=O)[nH]c(=O)c-2nc2cc(Cl)ccc21 (stereo not given) -0.661%
O=c1ccc2c(-c3ccccc3S(=O)(=O)O)c3ccc(O)c(O)c3oc-2c1O -6.4%
COc1cc(NC(=O)COC(=O)c2ccc([N+](=O)[O-])s2)cc(OC)c1OC -2.52%
Cc1c(CCC(=O)O)c(=O)oc2c(C)c(OCc3ccccc3Cl)ccc12 20.6%
